Records with an inconclusive call do not appear. Where a call stands in place of a potency, no number is given. A number with no mark means an inactive call. Active and inactive are the calls of the source. The call rests on the fitted dose curve; in most records, active means well fitted cell-killing curve with a large enough effect in the repeat runs; inconclusive means weak or mixed curves, or effect the other way; inactive means flat fitted curve, though single readings scatter.
Experiment: qHTS RealTime-Glo MT Cell Viability Assay in HEK293 cells - 0 hour (AID 1224880); further: nearly all actives have a fitted effect of over 45% in size; on activity change, negative = cytotoxicity: top concentration of the series differs between compounds
Settings: RealTime-Glo luminescence; series mostly up to 76.8 µM
Excerpt: U.S. Tox21 Program National Center for Advancing Translational Sciences [NCATS] NIH Chemical Genomics Center [NCGC] U.S. Environmental Protection Agency [EPA] National Institutes of Environmental Health Sciences [NIEHS] National Toxicology Program [NTP] U.S. Food and Drug Administration [FDA] Tox21 Assay Overview: Measure of cell viability is critical in the cell-base assay. Analysis of cell viability is necessary for the characterization of cell responses to cytotoxic drugs and environmental stress. A RealTime-Glo MT Cell Viability Assay to monitor cell viability in real time of continues cell culture during 40 hours of compound treatment was used to screen Tox21 10K library compounds in Hek293 cells. The RealTime-Glo MT Cell Viability Assay is a nonlytic, homogeneous, bioluminescent method to measure cell viability in real time using a simple, plate-based method. The assay involves adding NanoLuc luciferase and a cell-permeant prosubstrate to cells in culture. Viable cells reduce the proprietary prosubstrate to generate a substrate for NanoLuc luciferase. This substrate diffuses from cells into the surrounding culture medium, where it is rapidly used by the NanoLuc Enzyme to produce a luminescent signal. The signal correlates with the number of viable cells, making the assay well suited for cytotoxicity studies.
Tox21 Assay Protocol Summary: The mixture of Hek293 cell suspension and reagents were dispensed at 600cells/6 ul/well in 1536-well tissue culture treated black solid bottom plates using a Multidrop dispenser. After the assay plates were incubated at a 37 C/5% CO2 incubator for 5 hours, 23 nL of compounds dissolved in DMSO, positive and negative controls was transferred to the assay plate by a pintool work station. The plates were incubated at 37 C for 40 hours. The luminescence intensity were measured at 0h, 8h, 16h, 24h, 32h and 40h time points using ViewLux plate reader during compound treatment.
Potency means the concentration at half of the fitted maximal effect.

Which Potency does the source give for `ON=C1CCCC1` here?
The Potency was “inactive”.

For `COc1ccc(CN2CCN(C(c3ccc(F)cc3)c3ccc(F)cc3)CC2)c(OC)c1OC`, which Potency is on record?
Its Potency is “inactive”.

With `O=c1cccccc1O` as the compound, how does the Potency read?
The Potency was “inactive”.

With `CCC1OCC(COc2ccc(Oc3ccccc3)cc2)O1` (stereo not given) as the compound, how does the Potency read?
Its Potency is “inactive”.

For `Oc1ccc2c(c1)-c1ccccc1C2`, which Potency is on record?
Its Potency is “inactive”.

For `Cc1[nH]nc2c1N=C(c1ccccc1Cl)c1cc([N+](=O)[O-])ccc1N2`, which Potency is on record?
Its Potency is “inactive”.

With `CN(C/C=C/C#CC(C)(C)C)Cc1cccc2ccccc12` as the compound, how does the Potency read?
The Potency was “inactive”.

Which Potency does the source give for `CCC(C)Nc1ccc(NC(C)CC)cc1` (stereo not given) here?
Its Potency is 19.9 µM (active).

Which Potency does the source give for `COc1cccc(N)c1` here?
Its Potency is “inactive”.

With `CCC1=C[C@@H]2CN(C1)Cc1c([nH]c3ccccc13)[C@@](C(=O)OC)(c1cc3c(cc1OC)N(C)[C@H]1[C@@](O)(C(=O)OC)[C@H](OC(C)=O)[C@]4(CC)C=CCN5CC[C@]31[C@@H]54)C2` as the compound, how does the Potency read?
Its Potency is “inactive”.

For `Clc1ccc2nsnc2c1NC1=NCCN1`, which Potency is on record?
Its Potency is “inactive”.

With `Oc1cccc(-c2c3nc(c(-c4cccc(O)c4)c4ccc([nH]4)c(-c4cccc(O)c4)c4nc(c(-c5cccc(O)c5)c5ccc2[nH]5)CC4)C=C3)c1` as the compound, how does the Potency read?
The Potency was “inactive”.

With `Cc1ccc(O)c2ncccc12` as the compound, how does the Potency read?
Its Potency is “inactive”.

For `Cn1cc(C(=O)[C@@H]2CCc3nc[nH]c3C2)c2ccccc21`, which Potency is on record?
Its Potency is “inactive”.

Which Potency does the source give for `O=C(Nc1cccc([N+](=O)[O-])c1)c1cc2ccccc2cc1O` here?
The Potency was “inactive”.

For `O=C1Cc2cc(CCN3CCN(c4nsc5ccccc45)CC3)c(Cl)cc2N1`, which Potency is on record?
Its Potency is “inactive”.

For `CC(C)CCCCCCCCCCCCCCC(=O)O`, which Potency is on record?
Its Potency is “inactive”.

With `Cc1cc(O)c(C(C)(C)C)cc1C(C)(C)C` as the compound, how does the Potency read?
The Potency was “inactive”.

Which Potency does the source give for `[Cl][Au]([Cl])[Cl]` here?
Its Potency is “inactive”.

Which activity change, negative = cytotoxicity does the source give for `O=C(OC[C@H]1O[C@@H](OC(=O)c2cc(O)c(O)c(OC(=O)c3cc(O)c(O)c(O)c3)c2)[C@H](OC(=O)c2cc(O)c(O)c(OC(=O)c3cc(O)c(O)c(O)c3)c2)[C@@H](OC(=O)c2cc(O)c(O)c(OC(=O)c3cc(O)c(O)c(O)c3)c2)[C@@H]1OC(=O)c1cc(O)c(O)c(OC(=O)c2cc(O)c(O)c(O)c2)c1)c1cc(O)c(O)c(OC(=O)c2cc(O)c(O)c(O)c2)c1` here?
The activity change, negative = cytotoxicity was -3.48% [at 15.8 µM].

With `Cc1cc(CCN2CCN(c3nsc4ccccc34)CC2)cc2c1NC(=O)CC2(C)C` as the compound, how does the Potency read?
The Potency was “inactive”.

With `CC(C)(C)C(=O)OCOC(=O)[C@@H]1N2C(=O)[C@@H](NC(=O)[C@H](N)c3ccccc3)[C@H]2SC1(C)C` as the compound, how does the Potency read?
The Potency was “inactive”.

For `O=C(c1ccc(F)cc1)C1CCN(CCn2c(=O)[nH]c3ccccc3c2=O)CC1`, which Potency is on record?
The Potency was “inactive”.

Which Potency does the source give for `CC(C)n1nc(-c2cc3cc(O)ccc3[nH]2)c2c(N)ncnc21` here?
The Potency was “inactive”.

For `CSc1ccc(/C=C2/C(C)=C(CC(=O)O)c3cc(F)ccc32)cc1`, which Potency is on record?
The Potency was “inactive”.

For `Nc1ccc2cc(S(=O)(=O)O)cc(O)c2c1N=Nc1ccccc1C(F)(F)F`, which Potency is on record?
Its Potency is “inactive”.

For `CCCCN1C(=O)[C@@H]([C@H](O)C2CCCCC2)NC(=O)C12CCN(Cc1ccc(Oc3ccc(C(=O)O)cc3)cc1)CC2`, which Potency is on record?
Its Potency is “inactive”.

Which Potency does the source give for `O=S1(=O)CC(Cl)(Cl)C(Cl)(Cl)C1` here?
The Potency was “inactive”.

For `Cc1cc(=O)oc2cc(N(C)C)ccc12`, which Potency is on record?
Its Potency is “inactive”.

Which Potency does the source give for `Cc1cccc(CN2CCN(C(c3ccccc3)c3ccc(Cl)cc3)CC2)c1` (stereo not given) here?
Its Potency is “inactive”.

For `COc1cc(-c2nc(NC(=O)c3cc4cc(C)cc(C)c4n3CC(=O)O)sc2CCC2CCCCC2)c(OC)cc1Cl`, which Potency is on record?
The Potency was “inactive”.

With `CCN(CCC#N)c1ccc(N=Nc2c(Cl)cc([N+](=O)[O-])cc2Cl)cc1` as the compound, how does the Potency read?
Its Potency is “inactive”.

Which Potency does the source give for `CCN(CC)CCCC(C)Nc1c2ccc(Cl)cc2nc2ccc(OC)cc12` (stereo not given) here?
Its Potency is “inactive”.

For `O=c1cc(-c2ccc(O)cc2)oc2cc(O)cc(O)c12`, which Potency is on record?
The Potency was “inactive”.

With `C[n+]1cc2c3c(ccc2c2ccc4cc5c(cc4c21)OCO5)OCO3` as the compound, how does the activity change, negative = cytotoxicity read?
The activity change, negative = cytotoxicity was -2.48% [at 15.8 µM].

For `O=C(Nc1ccc(Oc2ccc(Cl)cc2)c(Cl)c1)c1cc(I)cc(I)c1O`, which Potency is on record?
The Potency was “inactive”.

With `CNC(=O)c1ccccc1` as the compound, how does the Potency read?
Its Potency is “inactive”.

For `CCCCc1oc2ccc(NS(C)(=O)=O)cc2c1C(=O)c1ccc(OCCCN(CCCC)CCCC)cc1`, which Potency is on record?
Its Potency is “inactive”.

For `O=C(NOCC1CC1)c1ccc(F)c(F)c1Nc1ccc(I)cc1Cl`, which Potency is on record?
Its Potency is 16.9 µM (active).

For `CCN(Cc1cccnc1)C(=O)c1cccc(Cl)c1[C@]1(C)C(=O)N(Cc2ccc(OC)cc2OC)c2ccc(Cl)cc21`, which Potency is on record?
Its Potency is “inactive”.

From PubChem BioAssay (Tox21)
